# Targets with a hit are over-represented here; the source holds about 8,800 in all. About 0.5% of all pairs of compound and target were hits. Values without a mark were called inactive.
# Key:
# Test in all cases: log2 fold change, soluble protein after heating vs DMSO (PISA); higher = thermal stabilisation; K562 lysate, 10 uM; active = over 0.2 and 3.5 SD of the protein, either way, in both replicates (recomputed)
# nilotinib = compound: Cc1cn(-c2cc(NC(=O)c3ccc(C)c(Nc4nccc(-c5cccnc5)n4)c3)cc(C(F)(F)F)c2)cn1 [nilotinib]
# Method in brief: (§1)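 Soluble protein was defined as the supernatant remaining after 21,000xg for 90 min, following pooling of heated aliquots and adjustment to 0.5% NP-40 at 4°C. Before that, crude K562 extract at 1 mg/mL protein in PBS pH 7.4 with 1 mM MgCl2 was treated with 10 μM compound for 30 min and heated for 3 min across 48°C-58°C. Quantification used TMTpro 16plex LC-MS/MS with channel sums equalised, and values are log-two fold changes in thermal stability relative to solvent controls from duplicates.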
# [1] = compound: Cc1nc(Nc2n[nH]c3c2CN(C(=O)N[C@H](CN(C)C)c2ccccc2)C3(C)C)c2sccc2n1
# Method in brief: as §1
# dasatinib = compound: Cc1nc(Nc2ncc(C(=O)Nc3c(C)cccc3Cl)s2)cc(N2CCN(CCO)CC2)n1 [dasatinib]
# Method in brief: as §1
# [2] = compound: Cc1ncc(-c2ccnc(Nc3ccc(S(C)(=O)=O)cc3)n2)n1C(C)C
# Method in brief: as §1
# [3] = compound: Cn1cc(-c2ccc3c(c2)CCN3C(=O)Cc2cccc(C(F)(F)F)c2)c2c(N)ncnc21
# Method in brief: as §1
# quisinostat = compound: Cn1cc(CNCC2CCN(c3ncc(C(=O)NO)cn3)CC2)c2ccccc21 [quisinostat]
# Method in brief: as §1
# tipifarnib = compound: Cn1cncc1[C@@](N)(c1ccc(Cl)cc1)c1ccc2c(c1)c(-c1cccc(Cl)c1)cc(=O)n2C [tipifarnib]
# Method in brief: as §1
# [4] = compound: NC(=O)Nc1cc(-c2cccc(F)c2)sc1C(=O)N[C@H]1CCCNC1
# Method in brief: as §1
# [5] = compound: NC(=O)c1cnc(N[C@@H]2CCCC[C@@H]2N)nc1Nc1cccc(-n2nccn2)c1
# Method in brief: as §1
# [6] = compound: NC1(c2ccc(-c3nc4ccn5c(=O)[nH]nc5c4cc3-c3ccccc3)cc2)CCC1
# Method in brief: as §1
# [7] = compound: NCC(=O)Nc1ccc(-n2nc(C(F)(F)F)cc2-c2ccc3c(ccc4ccccc43)c2)cc1
# Method in brief: as §1
# vorinostat = compound: O=C(CCCCCCC(=O)Nc1ccccc1)NO [vorinostat]
# Method in brief: as §1
# silmitasertib = compound: O=C(O)c1ccc2c(c1)nc(Nc1cccc(Cl)c1)c1ccncc12 [silmitasertib]
# Method in brief: as §1
# [8] = compound: O=C1NC(=O)C(c2cnc3ccccn23)=C1c1cn2c3c(cc(F)cc13)CN(C(=O)N1CCCCC1)CC2
# Method in brief: as §1
# entospletinib = compound: c1cn2cc(-c3ccc4cn[nH]c4c3)nc(Nc3ccc(N4CCOCC4)cc3)c2n1 [entospletinib]
# Method in brief: as §1
# Chain of UniProt Q9Y285 (Q9Y285 whole entry, looked up): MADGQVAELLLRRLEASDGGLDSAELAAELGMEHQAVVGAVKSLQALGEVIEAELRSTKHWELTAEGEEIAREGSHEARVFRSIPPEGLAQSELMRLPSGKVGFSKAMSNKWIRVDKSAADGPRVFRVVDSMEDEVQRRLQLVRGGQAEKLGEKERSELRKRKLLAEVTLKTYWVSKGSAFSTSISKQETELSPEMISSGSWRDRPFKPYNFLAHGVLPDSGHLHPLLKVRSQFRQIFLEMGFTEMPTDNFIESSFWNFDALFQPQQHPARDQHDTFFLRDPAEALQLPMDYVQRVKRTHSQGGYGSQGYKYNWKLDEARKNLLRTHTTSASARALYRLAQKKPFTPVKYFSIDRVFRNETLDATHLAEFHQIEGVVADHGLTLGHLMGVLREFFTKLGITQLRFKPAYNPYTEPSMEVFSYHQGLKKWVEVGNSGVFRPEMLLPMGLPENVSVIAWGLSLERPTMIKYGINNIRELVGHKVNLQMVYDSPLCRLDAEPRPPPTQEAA
# Chain of UniProt Q9UI10 (Q9UI10 whole entry, looked up): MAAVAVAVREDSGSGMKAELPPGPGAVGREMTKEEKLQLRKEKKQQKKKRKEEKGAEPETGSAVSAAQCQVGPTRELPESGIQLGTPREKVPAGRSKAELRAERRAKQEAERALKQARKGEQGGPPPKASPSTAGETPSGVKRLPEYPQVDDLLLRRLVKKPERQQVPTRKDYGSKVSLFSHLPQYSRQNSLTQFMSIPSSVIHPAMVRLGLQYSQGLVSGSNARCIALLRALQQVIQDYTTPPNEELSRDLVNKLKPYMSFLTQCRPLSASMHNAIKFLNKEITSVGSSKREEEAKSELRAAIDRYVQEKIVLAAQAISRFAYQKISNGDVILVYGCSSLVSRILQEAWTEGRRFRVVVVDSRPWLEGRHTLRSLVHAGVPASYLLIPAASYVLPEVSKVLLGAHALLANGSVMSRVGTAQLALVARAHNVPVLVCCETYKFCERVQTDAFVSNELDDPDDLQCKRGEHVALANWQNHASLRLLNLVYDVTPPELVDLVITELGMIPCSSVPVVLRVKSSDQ
# Chain of UniProt O75521 (O75521 whole entry, looked up): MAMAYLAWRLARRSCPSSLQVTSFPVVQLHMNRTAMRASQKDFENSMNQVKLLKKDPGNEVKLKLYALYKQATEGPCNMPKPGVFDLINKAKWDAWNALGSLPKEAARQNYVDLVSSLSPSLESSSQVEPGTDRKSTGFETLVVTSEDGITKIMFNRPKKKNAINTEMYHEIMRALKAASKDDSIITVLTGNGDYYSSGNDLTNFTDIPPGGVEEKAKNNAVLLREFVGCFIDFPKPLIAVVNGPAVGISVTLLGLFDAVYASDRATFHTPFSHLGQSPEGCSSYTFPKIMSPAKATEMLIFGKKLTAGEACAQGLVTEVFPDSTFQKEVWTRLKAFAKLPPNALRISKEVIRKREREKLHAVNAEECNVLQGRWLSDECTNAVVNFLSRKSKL
# Chain of UniProt Q15717 (Q15717 whole entry, looked up): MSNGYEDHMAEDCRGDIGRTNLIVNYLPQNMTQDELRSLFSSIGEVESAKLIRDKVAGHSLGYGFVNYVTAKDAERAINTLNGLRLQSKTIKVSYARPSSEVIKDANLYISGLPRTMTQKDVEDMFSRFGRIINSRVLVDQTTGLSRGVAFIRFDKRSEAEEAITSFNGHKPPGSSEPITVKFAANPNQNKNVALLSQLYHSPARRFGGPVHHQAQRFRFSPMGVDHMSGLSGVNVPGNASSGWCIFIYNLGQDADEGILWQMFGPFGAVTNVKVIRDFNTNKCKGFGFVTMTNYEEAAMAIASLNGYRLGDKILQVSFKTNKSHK
# Chain of UniProt O14526 (O14526 whole entry, looked up): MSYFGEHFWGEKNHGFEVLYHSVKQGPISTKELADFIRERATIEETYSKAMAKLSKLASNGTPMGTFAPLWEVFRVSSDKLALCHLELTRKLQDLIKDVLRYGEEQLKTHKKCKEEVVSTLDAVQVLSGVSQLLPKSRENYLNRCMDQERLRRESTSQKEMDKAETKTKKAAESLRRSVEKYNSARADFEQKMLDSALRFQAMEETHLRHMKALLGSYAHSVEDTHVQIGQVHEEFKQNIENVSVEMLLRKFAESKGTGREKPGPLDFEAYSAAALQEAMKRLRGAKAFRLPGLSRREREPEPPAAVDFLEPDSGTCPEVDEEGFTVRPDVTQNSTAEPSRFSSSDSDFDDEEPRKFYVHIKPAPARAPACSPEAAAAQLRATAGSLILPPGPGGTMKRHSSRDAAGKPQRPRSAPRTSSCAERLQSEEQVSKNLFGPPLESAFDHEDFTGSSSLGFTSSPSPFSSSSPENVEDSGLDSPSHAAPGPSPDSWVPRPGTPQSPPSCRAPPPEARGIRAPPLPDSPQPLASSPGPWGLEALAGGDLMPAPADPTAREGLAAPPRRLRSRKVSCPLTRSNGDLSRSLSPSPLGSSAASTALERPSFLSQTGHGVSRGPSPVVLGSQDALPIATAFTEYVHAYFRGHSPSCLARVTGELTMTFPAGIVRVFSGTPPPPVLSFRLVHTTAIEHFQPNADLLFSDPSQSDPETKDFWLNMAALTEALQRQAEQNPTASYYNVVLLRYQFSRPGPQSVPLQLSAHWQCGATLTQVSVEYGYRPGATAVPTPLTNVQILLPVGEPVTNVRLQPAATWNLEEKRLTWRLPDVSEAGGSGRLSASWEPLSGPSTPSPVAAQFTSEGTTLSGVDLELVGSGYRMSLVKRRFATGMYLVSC
# Chain of UniProt Q8TF64 (Q8TF64 whole entry, looked up): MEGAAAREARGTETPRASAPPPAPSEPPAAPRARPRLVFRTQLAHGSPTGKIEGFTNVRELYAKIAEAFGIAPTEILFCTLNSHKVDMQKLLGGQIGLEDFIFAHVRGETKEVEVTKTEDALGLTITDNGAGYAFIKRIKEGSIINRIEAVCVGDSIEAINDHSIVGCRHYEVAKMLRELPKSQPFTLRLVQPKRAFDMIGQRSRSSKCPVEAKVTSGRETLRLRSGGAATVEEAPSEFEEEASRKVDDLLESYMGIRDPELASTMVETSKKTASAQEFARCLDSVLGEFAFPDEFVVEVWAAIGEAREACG
# Chain of UniProt Q56P03 (Q56P03 whole entry, looked up): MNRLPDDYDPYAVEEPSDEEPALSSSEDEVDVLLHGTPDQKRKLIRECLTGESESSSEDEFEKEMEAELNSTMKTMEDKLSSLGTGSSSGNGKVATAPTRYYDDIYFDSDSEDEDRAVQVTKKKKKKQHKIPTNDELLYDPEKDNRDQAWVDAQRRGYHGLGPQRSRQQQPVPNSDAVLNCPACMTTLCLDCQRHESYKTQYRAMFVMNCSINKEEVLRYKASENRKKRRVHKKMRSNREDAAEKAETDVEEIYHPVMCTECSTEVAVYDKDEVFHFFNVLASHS
# Chain of UniProt Q92947 (Q92947 whole entry, looked up): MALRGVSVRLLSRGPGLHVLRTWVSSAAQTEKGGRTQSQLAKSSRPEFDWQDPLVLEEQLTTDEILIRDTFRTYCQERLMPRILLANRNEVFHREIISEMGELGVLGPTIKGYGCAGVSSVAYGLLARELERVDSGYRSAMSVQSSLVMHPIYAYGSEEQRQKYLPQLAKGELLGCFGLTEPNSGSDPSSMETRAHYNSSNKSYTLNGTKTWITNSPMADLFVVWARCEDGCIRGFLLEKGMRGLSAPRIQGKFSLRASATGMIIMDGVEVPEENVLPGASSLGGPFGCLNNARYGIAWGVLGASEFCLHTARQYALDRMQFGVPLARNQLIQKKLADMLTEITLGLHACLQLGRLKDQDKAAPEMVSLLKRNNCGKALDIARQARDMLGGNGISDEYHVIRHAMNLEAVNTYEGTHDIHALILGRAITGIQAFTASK
# Chain of UniProt Q06210 (Q06210 whole entry, looked up): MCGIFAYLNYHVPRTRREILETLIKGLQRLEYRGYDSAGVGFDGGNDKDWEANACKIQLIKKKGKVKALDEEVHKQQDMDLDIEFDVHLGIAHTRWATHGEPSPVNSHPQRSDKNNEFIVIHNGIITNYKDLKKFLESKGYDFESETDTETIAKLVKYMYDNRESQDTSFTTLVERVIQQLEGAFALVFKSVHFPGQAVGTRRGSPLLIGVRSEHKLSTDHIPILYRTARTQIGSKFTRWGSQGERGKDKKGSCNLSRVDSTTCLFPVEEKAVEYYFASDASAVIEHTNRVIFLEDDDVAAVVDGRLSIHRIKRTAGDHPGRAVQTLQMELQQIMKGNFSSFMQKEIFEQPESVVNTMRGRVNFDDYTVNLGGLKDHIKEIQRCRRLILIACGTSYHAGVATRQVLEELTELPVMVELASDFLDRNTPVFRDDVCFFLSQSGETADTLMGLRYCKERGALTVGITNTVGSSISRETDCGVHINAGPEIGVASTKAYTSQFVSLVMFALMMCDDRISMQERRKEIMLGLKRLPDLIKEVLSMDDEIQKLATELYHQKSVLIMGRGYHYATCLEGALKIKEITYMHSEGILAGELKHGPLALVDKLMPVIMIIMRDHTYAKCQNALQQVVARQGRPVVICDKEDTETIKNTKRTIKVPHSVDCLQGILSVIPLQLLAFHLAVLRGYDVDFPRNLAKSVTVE
# Chain of UniProt Q9GZT9 (Q9GZT9 whole entry, looked up): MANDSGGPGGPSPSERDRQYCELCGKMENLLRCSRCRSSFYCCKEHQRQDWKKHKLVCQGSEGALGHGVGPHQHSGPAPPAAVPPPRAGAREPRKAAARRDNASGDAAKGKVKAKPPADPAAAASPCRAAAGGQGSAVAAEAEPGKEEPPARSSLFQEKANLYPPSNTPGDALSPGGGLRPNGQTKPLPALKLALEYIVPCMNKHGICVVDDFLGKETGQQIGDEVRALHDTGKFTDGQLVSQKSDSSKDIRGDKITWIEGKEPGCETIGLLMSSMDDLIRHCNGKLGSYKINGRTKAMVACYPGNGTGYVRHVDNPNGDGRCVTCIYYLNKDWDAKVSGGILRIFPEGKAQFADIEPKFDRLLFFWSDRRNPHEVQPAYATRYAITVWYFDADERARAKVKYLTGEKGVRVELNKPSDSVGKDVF
Target,log2 fold change (nilotinib),log2 fold change [1],log2 fold change (dasatinib),log2 fold change [2],log2 fold change [3],log2 fold change (quisinostat),log2 fold change (tipifarnib),log2 fold change [4],log2 fold change [5],log2 fold change [6],log2 fold change [7],log2 fold change (vorinostat),log2 fold change (silmitasertib),log2 fold change [8],log2 fold change (entospletinib)
GCDH (UniProt Q92947),-0.018,-0.129,0.024,-0.033,-0.022,-0.05,-0.018,-0.07,-0.021,-0.044,0.004,0.34 (active),0.161,0.187,0.046
EPB41 (UniProt P11171),-0.01,0.024,0,-0.007,0.031,0.039,0.011,0.003,0.012,0.003,-0.046,0.035,0.007,-0.034,0
GIGYF2 (UniProt Q6Y7W6),0.004,-0.03,0.006,0.007,0.024,-0.011,-0.09,0.026,0.007,-0.04,-0.001,-0.252 (active),-0.007,-0.042,0.017
FIBP (UniProt O43427),-0.001,0.036,0.013,-0.024,-0.043,0.019,-0.037,0.024,0,0,-0.049,-0.006,0.119,-0.02,-0.049
FDFT1 (UniProt P37268),0.032,-0.048,-0.012,-0.037,-0.008,-0.014,-0.053,0.005,0.042,-0.025,-0.004,-0.006,0.041,0.004,0.06
FMNL2 isoform 3 (UniProt Q96PY5),-0.1,-0.087,0.101,-0.018,-0.028,-0.1,-0.012,-0.047,0.002,-0.021,–,-0.587 (active),-0.027,0.045,–
EGLN1 (UniProt Q9GZT9),0.006,0.007,-0.045,-0.066,0.03,-0.048,-0.05,0.044,0.039,0.006,0.008,-0.395 (active),0.025,-0.024,-0.009
GFPT1 (UniProt Q06210),0.003,-0.009,-0.013,0.008,0.002,-0.031,-0.006,0.027,-0.003,-0.025,0.034,-0.409 (active),0.004,0.012,0.019
FARSA (UniProt Q9Y285),-0.006,0.017,-0.03,-0.003,0.001,-0.037,0.003,0.009,-0.015,-0.056,-0.025,0.381 (active),0.007,-0.006,0.003
EIF2B4 isoform 2 (UniProt Q9UI10),-0.002,0.004,-0.022,0.003,0.011,0,0.037,0.074,-0.003,0.002,0.023,-0.209,0.013,-0.002,0.012
GCN1 (UniProt Q92616),0.015,-0.017,-0.071,0.001,0.066,-0.072,-0.01,0.047,0.001,-0.037,0.01,-0.374 (active),0.114,0.033,-0.011
FUBP3 (UniProt Q96I24),-0.201,-0.016,-0.094,0.012,0.01,-0.029,-0.009,0.043,-0.005,0.032,-0.001,-0.325 (active),-0.032,0.047,-0.065
EPS8L2 (UniProt Q9H6S3),-0.011,0.05,0.051,-0.121,0.053,0.013,0.013,0.058,-0.01,0.013,–,0.017,-0.019,0.026,0.33 (active)
ELAVL1 isoform 2 (UniProt Q15717),-0.035,-0.014,-0.029,-0.009,0.037,-0.079,0.003,0.034,0.008,0.03,0.042,-0.326 (active),0.059,-0.051,0
FCHO1 (UniProt O14526),0.007,-0.02,-0.022,0.035,0.02,0.013,-0.025,0.063,0.006,0.007,0.041,-0.286 (active),0.03,-0.006,0.024
EIF2B4 (UniProt Q9UI10),0.053,-0.005,0.014,0.033,-0.022,0.02,0.016,0.022,0.039,-0.021,0.028,-0.135,0.013,-0.006,-0.05
EAPP (UniProt Q56P03),0.039,0.018,0.024,-0.095,-0.001,0.017,0.002,0.021,0.038,-0.045,-0.083,0.029,-0.086,0.024,0.024
ESRRA (UniProt P11474),-0.121,0.016,0.061,0.035,-0.096,-0.038,0.008,0.158,-0.016,0.016,-0.094,–,0.063,0.026,-0.034
ECI2 (UniProt O75521),0.085,-0.013,0.029,0.017,-0.01,0.023,-0.071,-0.027,-0.019,-0.022,0.08,0.146,0.022,0.284 (active),-0.033
GIPC3 (UniProt Q8TF64),0.183,-0.602 (active),-0.071,0.097,-0.009,-0.309,-0.067,0.134,0.045,0.016,–,-0.336,0.044,-0.007,-0.017
FDX2 (UniProt Q6P4F2),0.135,-0.025,0.058,-0.067,-0.006,-0.068,0.096,0.05,-0.068,0.052,-0.03,0.195,-0.069,-0.066,0.042

# From the supplement of paper PMC10849652
